Measured values taken from PubChem BioAssay AID485364 (National Center for Advancing Translational Sciences (NCATS), 2010).
“And” between values parts separate entries of the source, which are not always exact repeats. Equal entries are not always repeated. In all, about 360,000 compounds went through this assay and about 11,000 (3.1%) were called active. Roughly 4% stayed inconclusive and do not appear here. Calls follow the shape of the dose curve; as a rule, active = well fitted inhibition curve with a large enough effect; inconclusive = small, poorly fitted or top-dose-only effect; inactive = no such curve, though single readings can be large or run the other way. This excerpt belongs to a sample that is enriched for actives.
% is scaled to controls: 0 for no effect and ±100 for the full control effect; potency is read from the fitted curve at half-maximal effect.
Also: nearly all actives have a fitted effect of over 60% in size.

Each molecule was assayed against Schistosoma mansoni thioredoxin glutathione reductase (TGR) (UniProt Q962Y6) (assay: qHTS Assay for the Inhibitors of Schistosoma Mansoni Peroxiredoxins). Settings: purified TGR, DTNB reduction, TNB absorbance 405 nm; series mostly up to 114 µM; activity change, negative = inhibition: at the top concentration.
How it was run: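 Kinetic colorimetric format: TGR-catalysed, NADPH-driven DTNB reduction monitored via TNB absorbance. Enzyme dispensed at 20 nM; compound exposure 15 min at room temperature before reaction start.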
For `CCOC(=O)c1c(S(=O)(=O)N2CCC(C(=O)NCc3ccccc3OC)CC2)c(C)n(C)c1C`, the “activity change, negative = inhibition” value was -1.86% (inactive). In the case of `CCOC(=O)c1oc2ccc(S(=O)(=O)n3nc(-c4ccccc4OC)cc3N)cc2c1C`, the “activity change, negative = inhibition” value is reported as 0.311% (inactive). In the case of `COc1ccc(NC(=O)COc2ccc(C(=O)OCC(=O)N(C)C3CCS(=O)(=O)C3)cc2OC)cc1` (centres undefined), the “activity change, negative = inhibition” value is reported as -3.82% (inactive). `O=C(NCC(=O)N1CCN(c2ccccc2F)CC1)c1cccs1` was tested, and the “activity change, negative = inhibition” value was -1.91% (inactive). With `COC(=O)c1scc(-c2ccc(C)cc2)c1S(=O)(=O)Nc1cc(Cl)c(OC)cc1OC` the “activity change, negative = inhibition” value was 2.52% (inactive). For `COc1cc2c(=O)c(S(=O)(=O)c3ccc(C(C)C)cc3)cn(Cc3ccccc3C)c2cc1OC`, the “activity change, negative = inhibition” value was -0.789% (inactive). With `Cc1c(Cl)cccc1NC(=O)Nc1ccc(C(=O)N2CCCC2)cc1` the “activity change, negative = inhibition” value was 4.88% (inactive). In the case of `O=C(NCc1ccccc1Cl)c1cccn1-c1nnc(N2CCCCC2)s1`, the “activity change, negative = inhibition” value is reported as 2.19% (inactive). `CCN(CC)C(=O)CSc1nc2ccsc2c(=O)n1Cc1ccccc1Cl` was tested, and the “activity change, negative = inhibition” value was 2.09% (inactive). In the case of `CCOc1ccccc1N(CC)C(=O)Nc1cn(C)c(=O)c2ccccc12`, the “activity change, negative = inhibition” value is reported as -2.07% (inactive). With `CCOC(=O)CC1=CC(=O)Nc2ccccc2N1` the “activity change, negative = inhibition” value was 0% (inactive). For `Cc1cnc(C(=O)OCC(=O)Nc2ccc(Cl)cc2Cl)cn1`, the “activity change, negative = inhibition” value was 3.82% (inactive). In the case of `O=C(CC(c1cccs1)N1Cc2ccccc2C1=O)Nc1ccc(F)c(F)c1` (centres undefined), the “activity change, negative = inhibition” value is reported as 11.1% (inactive). With `COc1cc(C)cc(CN2CCC(Cc3ccccc3)CC2)c1O` the “activity change, negative = inhibition” value was -35% (inactive). `Cc1ccsc1C1C(C#N)=C(N)OC2=C1C(=O)CC(C)(C)C2` (centres undefined) was tested, and the “activity change, negative = inhibition” value was 0.359% (inactive). For `Cc1ccc2nc(CN3CCN(S(=O)(=O)c4ccc(C)c(C)c4)CC3)oc2c1`, the “activity change, negative = inhibition” value was -4.25% (inactive). With `Cc1nn(-c2ccccc2)c(Cl)c1/C=C/C(=O)c1ccc(O)cc1` the “activity change, negative = inhibition” value was -14.4% (inactive). For `CCC(=NCc1ccco1)c1c(O)n(Cc2ccccc2)c(=O)[nH]c1=O`, the Potency was 28.2 µM (active). With `CCCCOC(=O)CSc1ncnc2sc3c(c12)CCC(C)C3` (centres undefined) the “activity change, negative = inhibition” value was 0.934% (inactive). `Cc1c(C(=O)N2CCCC2)oc2c1-c1nn(CC(=O)NCc3ccc(OC(C)C)cc3)cc1CC2` was tested, and the “activity change, negative = inhibition” value was -10.3% (inactive). In the case of `CCn1c(CNC(=O)c2ccc(OC)c(OC)c2)nnc1SCC(=O)Nc1ccccc1`, the “activity change, negative = inhibition” value is reported as 0% (inactive). For `CON(C)S(=O)(=O)c1ccc2c(c1)NC(=O)C1CCCN21` (centres undefined), the Potency was 12.6 µM (active). `Cc1ccc(S(=O)(=O)NCCSc2ccccc2)cc1[N+](=O)[O-]` was tested, and the “activity change, negative = inhibition” value was 4.17% (inactive). With `COc1ccc(CN(C)C(=O)Cc2c[nH]c3ccccc23)c(OC)c1OC` the “activity change, negative = inhibition” value was -1.7% (inactive). In the case of `COc1cc(C(=O)Nc2ccc(OCc3cc(=O)n4cc(C)sc4n3)cc2)cc(OC)c1OC`, the “activity change, negative = inhibition” value is reported as -7.3% (inactive). In the case of `Cc1ccc(C)c(OCC(=O)Nc2sc3c(c2C#N)CCCC3)c1C`, the “activity change, negative = inhibition” value is reported as -1.88% (inactive). In the case of `Cc1ccccc1NC(=O)c1cc2c([nH]c1=O)CC(C)(C)CC2=O`, the “activity change, negative = inhibition” value is reported as 2.06% (inactive). With `COC(=O)c1ccccc1NC(=O)C(Cc1ccccc1)N1Cc2ccccc2C1=O` (centres undefined) the “activity change, negative = inhibition” value was -0.352% (inactive). In the case of `COc1ccccc1CNc1nc2ccc(Cl)cc2n2cnnc12`, the “activity change, negative = inhibition” value is reported as -0.742% (inactive). With `COc1ccc(CCNC(=O)c2cnc3sc(N4CCCCCC4)nn3c2=O)cc1OC` the “activity change, negative = inhibition” value was 0.303% (inactive). For `Cc1nnc2n1N=C(c1ccccc1)CS2`, the Potency was 39.8 µM (active). With `COc1ccc(CC(=O)N2CC(=O)Nc3ccc(Br)cc3C2c2ccc(F)cc2)cc1OC` (centres undefined) the “activity change, negative = inhibition” value was 18.4% (inactive). For `CC(C)C12CN3CC(C(C)C)(CN(C1)C3c1ccc(OCc3ccccc3)cc1)C2=O` (centres undefined), the “activity change, negative = inhibition” value was 1.3% (inactive). For `CC1=C(c2ccc(Cl)cc2)S(=O)(=O)N=C1N1CCN(c2cc(C)ccc2C)CC1`, the “activity change, negative = inhibition” value was -2.39% (inactive). In the case of `Cc1ccc(CNC(=O)c2ccc(CS(=O)Cc3cccc(Cl)c3)o2)cc1` (centres undefined), the Potency is reported as 35.5 µM (active) and 25.1 µM (active). With `COc1ccc(Br)c2c1C(=O)CC2` the Potency was 35.5 µM (active). `CCc1ccccc1NC(=O)[C@@H]1CCC(=O)N1C1OC(=O)c2c1ccc(OC)c2OC` (some centres undefined) was tested, and the “activity change, negative = inhibition” value was -3.57% (inactive). In the case of `Cc1cccc(-n2c(O)c(/C=N/N3CCOCC3)c(=O)[nH]c2=S)c1`, the “activity change, negative = inhibition” value is reported as -0.279% (inactive). `Cc1c(Cl)cccc1NC(=O)NCc1ccc(C)n1C` was tested, and the Potency was 35.5 µM (active). For `CC(C)CNC(=O)CC(c1ccccc1)c1c(O)ccc2ccccc12` (centres undefined), the “activity change, negative = inhibition” value was -1.45% (inactive). In the case of `CCOc1ccc(CNC(=O)C2CCCN(S(=O)(=O)N(CC)c3ccc(OCC)cc3)C2)cc1` (centres undefined), the “activity change, negative = inhibition” value is reported as -9.5% (inactive). In the case of `C=CCn1c(SCc2csc(C)n2)nc2scc(-c3ccc(C)o3)c2c1=O`, the Potency is reported as 7.94 µM (active). In the case of `Cc1cc(C)c(-c2n[nH]c3c2C(c2ccccc2F)N(CCO)C3=O)c(O)c1` (centres undefined), the “activity change, negative = inhibition” value is reported as 6.94% (inactive). `COc1cc(NC(=O)c2nc3ccccc3nc2C)cc(OC)c1OC` was tested, and the “activity change, negative = inhibition” value was -0.972% (inactive). In the case of `O=S(=O)(NCCCN1CCOCC1)c1ccc(F)c(Cl)c1`, the “activity change, negative = inhibition” value is reported as -19.4% (inactive). `O=C(NC1CCCCC1)c1ccc(-c2ccc(Cl)cc2)o1` was tested, and the Potency was 35.5 µM (active). With `CC(C)(C)n1cnnc1Sc1ccc([N+](=O)[O-])cn1` the “activity change, negative = inhibition” value was -25.2% (inactive). In the case of `Cc1c(C(=O)NCc2ccccc2Br)oc2ccc3c(c12)C(=O)CC(C)(C)O3`, the “activity change, negative = inhibition” value is reported as 1.93% (inactive). In the case of `Cc1cc(C)nc(SC(C)C(=O)N/N=C/c2cccs2)n1` (centres undefined), the “activity change, negative = inhibition” value is reported as 11.3% (inactive). `COc1ccccc1CCNC(=O)c1cccn1-c1nnc(N2CCCCC2)s1` was tested, and the “activity change, negative = inhibition” value was 5.45% (inactive). In the case of `CCOc1cc(-c2nnc(SCC(=O)NC3CCCC3)nc2-c2ccc(OC)c(OCC)c2)ccc1OC`, the “activity change, negative = inhibition” value is reported as -5.17% (inactive). In the case of `COc1cccc(C2Nc3cccc4cccc(c34)N2)c1`, the Potency is reported as 20 µM (active). In the case of `Cc1nn(C)c(C)c1CN(C(=O)CCc1nnc(Cc2c[nH]c3ccccc23)o1)C(C)C`, the Potency is reported as 35.5 µM (active). For `COc1cccc(CN2CCc3nc(SCC(=O)Nc4ccccc4)[nH]c(=O)c3C2)c1`, the “activity change, negative = inhibition” value was -2.13% (inactive). `O=C(CCn1ccc2cc(S(=O)(=O)N3CCCC3)ccc21)NCc1cccc(Cl)c1` was tested, and the “activity change, negative = inhibition” value was -5.15% (inactive). `CC1CN(C(=O)N2CCC(C(=O)NCc3cccs3)CC2)c2ccccc2O1` (centres undefined) was tested, and the “activity change, negative = inhibition” value was 6.75% (inactive). With `COc1ccc(CCN2C(=O)C(C)=C(C)C2=O)cc1OC` the “activity change, negative = inhibition” value was 0.409% (inactive). `CCCc1cc(=O)n2[nH]c(NCc3ccc(CC)cc3)nc2n1` was tested, and the “activity change, negative = inhibition” value was 11.4% (inactive). `CCc1nc2nc(C)cc(Nc3ccc(F)c(Cl)c3)n2n1` was tested, and the “activity change, negative = inhibition” value was 1.94% (inactive). `CCOC(=O)C(NC(=O)CC(C)C)(Nc1sc2c(c1C(N)=O)CCCC2)C(F)(F)F` (centres undefined) was tested, and the “activity change, negative = inhibition” value was -18.7% (inactive). `CN(Cc1cccc2ncccc12)C(=O)CC1C(=O)NCCN1Cc1ccc(F)cc1` (centres undefined) was tested, and the Potency was 35.5 µM (active). In the case of `CC(C)N(Cc1nnc(-c2ccccc2Br)o1)C(=O)c1cc(Cl)nc2ccccc12`, the “activity change, negative = inhibition” value is reported as -0.676% (inactive). With `Cc1cccc(NC(=O)Cn2nc(-c3ccc(Cl)cc3)c3ccccc3c2=O)c1` the “activity change, negative = inhibition” value was 9.04% (inactive). With `O=S(=O)(NCc1ccccc1)c1ccc(S(=O)(=O)N2CCCC2)cc1` the “activity change, negative = inhibition” value was -0.62% (inactive).
